Laboratory results: publication PMC4336329 (PLoS ONE, 2015)
The campaign covered roughly 310,000 compounds. About 14,000 (4.5%) showed an effect of 50% or more. The effect is printed as a negative number. The list comes from a sample in which strong results are over-represented; it also holds similar structures and randomly drawn compounds.

Each compound was assayed against human ether-à-go-go-related gene (hERG) potassium channel (human, UniProt Q12809) (assay: primary screen, population patch clamp on CHO cells stably expressing hERG; higher = less effect of the substance).
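Note: peak tail current of the secondary pulse compared with the same well before compound.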

human ether-à-go-go-related gene (hERG) potassium channel, sequence (Q12809 whole entry, looked up): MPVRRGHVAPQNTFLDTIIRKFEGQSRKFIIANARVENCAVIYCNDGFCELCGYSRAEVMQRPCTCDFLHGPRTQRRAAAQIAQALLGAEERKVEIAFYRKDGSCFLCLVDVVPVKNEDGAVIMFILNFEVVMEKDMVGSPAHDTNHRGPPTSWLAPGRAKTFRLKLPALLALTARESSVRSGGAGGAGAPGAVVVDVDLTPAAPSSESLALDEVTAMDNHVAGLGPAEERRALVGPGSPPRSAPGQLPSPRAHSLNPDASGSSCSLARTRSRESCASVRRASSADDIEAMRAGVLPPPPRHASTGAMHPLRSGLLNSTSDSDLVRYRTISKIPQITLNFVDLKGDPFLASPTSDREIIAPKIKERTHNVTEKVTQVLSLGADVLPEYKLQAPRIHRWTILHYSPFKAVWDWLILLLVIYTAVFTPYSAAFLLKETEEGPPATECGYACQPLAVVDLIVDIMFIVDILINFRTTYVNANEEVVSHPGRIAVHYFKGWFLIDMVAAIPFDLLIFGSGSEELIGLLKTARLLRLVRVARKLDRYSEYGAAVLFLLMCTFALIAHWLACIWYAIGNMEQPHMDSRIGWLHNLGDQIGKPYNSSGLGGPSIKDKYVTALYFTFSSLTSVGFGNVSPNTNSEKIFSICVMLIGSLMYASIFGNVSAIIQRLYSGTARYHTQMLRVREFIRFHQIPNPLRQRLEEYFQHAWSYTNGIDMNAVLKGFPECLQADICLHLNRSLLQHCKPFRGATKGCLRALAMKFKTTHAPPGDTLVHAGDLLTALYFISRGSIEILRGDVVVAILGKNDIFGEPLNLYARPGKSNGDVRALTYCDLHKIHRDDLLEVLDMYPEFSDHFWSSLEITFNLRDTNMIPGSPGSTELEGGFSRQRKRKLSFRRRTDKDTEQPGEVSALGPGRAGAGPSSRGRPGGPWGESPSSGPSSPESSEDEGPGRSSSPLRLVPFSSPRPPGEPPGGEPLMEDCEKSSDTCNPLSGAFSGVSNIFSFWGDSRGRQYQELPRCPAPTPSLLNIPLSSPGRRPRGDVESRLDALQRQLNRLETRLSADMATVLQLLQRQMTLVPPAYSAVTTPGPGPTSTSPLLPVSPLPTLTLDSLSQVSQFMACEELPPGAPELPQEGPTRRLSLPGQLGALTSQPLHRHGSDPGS

Row | Structure (SMILES) | hERG current change (%, negative = inhibition) at 10uM [%]
1 | Cc1cccc[n+]1CC(=O)c1ccc(NC(=O)c2ccccc2)cc1.[Br-] | 28.6
2 | Cc1ccc(C(CNC(=O)Nc2ccccc2)N2CCN(C)CC2)cc1 (stereo not drawn) | -28.9
3 | CC(=O)N1CCN(c2ccc(NC(=O)c3ccc(C)cc3)cc2)CC1 | 5.89
4 | O=C(O)C(=O)O.O=[N+]([O-])c1cccc(OCCCN2CCC(Cc3ccccc3)CC2)c1 | -78.1
5 | COc1cc(CNCCO)cc(Cl)c1OCc1ccc(Cl)cc1Cl.Cl | -7.34
6 | C/C(=N\NC(=O)c1nnn(-c2nonc2N)c1CN1CCCCCC1)c1ccc(Br)cc1 | 24.6
7 | O=C(NCCC1=CCCCC1)c1ccc([N+](=O)[O-])cc1 | -14.9
8 | COc1ccc(/C=C/C(=O)NCC(=O)N/N=C/c2cccs2)cc1 | 0.0661
9 | Cc1ccc(-n2nc3c(=O)n(CCCC(=O)NCc4ccc(F)cc4)nc(C)c3c2C)cc1 | -76.5
10 | O=C(Cc1ccc(NC2=NC3CS(=O)(=O)CC3S2)cc1)NCc1ccccc1Cl (stereo not drawn) | 6.5
11 | O=c1[nH]c(O)c(N=Nc2ccc(S(=O)(=O)N3CCOCC3)cc2)c(=O)[nH]1 | -4.59
12 | CC1(C)Cc2c(C#N)c(NCCO)nc(-c3ccco3)c2CO1 | -4.23
13 | O=C(c1cccc(Cl)c1)C1CCCN(Cc2ccon2)C1 (stereo not drawn) | -26.3
14 | O=C(c1ccc(Cl)cc1)C1CCN(C(=O)c2ccccc2)CC1 | -34.3
15 | Cc1cc(C)c2cc(CN(CCCN(C)C)C(=S)NCc3ccccc3)c(=O)[nH]c2c1 | -45.4
16 | CS(=O)(=O)NCc1nnc2n1-c1ccc(Cl)cc1C(c1ccccc1)=NC2 | 6.2
17 | O=C(CN1CCOCC1)N1CCN(c2ccc([N+](=O)[O-])cc2)CC1 | -71.6
18 | O=C(CN1CCN(c2ccc(F)cc2)CC1)Nc1nccs1 | -1.39
19 | Cc1c(NC(=O)C2(C)CCCCC2)c(=O)n(-c2ccccc2)n1C | 6.22
20 | Cc1cc(C)cc(NC(=O)C2CCN(c3nc(C)cc(C)n3)CC2)c1 | -3.58
21 | Cc1ccc(S(=O)(=O)N2CCN(C(=O)COC(=O)CCOc3ccccc3)CC2)c(C)c1 | 1.16
22 | O=C(CO)N/N=C/c1ccccc1F | 19.1

Row | Structure (SMILES) | hERG current change (%, negative = inhibition) at 10uM [%]
23 | Cc1ccccc1NC(=S)NCC(c1cccnc1)N1CCOCC1 (stereo not drawn) | -4.07
24 | Cc1noc(C)c1S(=O)(=O)N1CCC(C(=O)N2CCN(c3ccc(Cl)cc3)CC2)CC1 | -51.7
25 | CN1CCC(=O)N(CCSc2ccc(Br)cc2)CC1 | -25.5
26 | O=C(c1ccc([N+](=O)[O-])cc1[N+](=O)[O-])N1CCCC1 | 5.62
27 | CC(=O)Nc1cccc(OCC(=O)NS(=O)(=O)c2ccc(C)cc2)c1 | 1.18
28 | CCC(C)c1ccc(OCc2ccc(C(=O)OC)o2)cc1 (stereo not drawn) | -12.8
29 | O=C(CSc1ccc2nnc(-c3ccccn3)n2n1)Nc1ccc(F)cc1 | -48.2
30 | O=[N+]([O-])c1cc(CN2CCN(c3ccccc3)CC2)c(O)c2ncccc12 | -7.8
31 | CCCCOc1cc(C(=O)OCCN(CC)CC)ccc1N.Cl | -53.6
32 | CC(C)[C@H]1CN=C2N(C[C@H](C)NC(=O)CCC3CCCCC3)[C@H](Cc3ccc(O)cc3)CN21 | -59.7
33 | O=C(CN1CCCCCC1)NCc1ccccc1 | 10.1
34 | COc1cc(CNCCc2ccc(S(N)(=O)=O)cc2)ccc1OCc1ccc(Cl)cc1.Cl | -31.8
35 | CCOc1ccccc1NC(=O)NC1(C(=O)N2CCOCC2)CCCCC1 | 15.6
36 | CC(C)C(NS(=O)(=O)c1cccs1)C(=O)NCc1ccccc1Cl (stereo not drawn) | 0.166
37 | O=C(NC1CCCc2ccccc21)c1ccccc1 (stereo not drawn) | 3.92
38 | O=C(NCc1ccc(Cl)cc1)c1ccc(CS(=O)Cc2cccc(Cl)c2)o1 (stereo not drawn) | -53.5
39 | CCc1ccc(NC(=O)c2sc3nc(C)nc(N4CCN(c5ccccn5)CC4)c3c2C)cc1 | 5.47
40 | COc1cc(/C=N/NC(=O)c2cc(C3CC3)[nH]n2)ccc1O | -12.7
41 | CC(C)c1ccc(/C=N/NC(=O)c2cccc(S(=O)(=O)N3CCOCC3)c2)cc1 | 10.1
42 | CC[n+]1c(/C=C/N(C)c2ccccc2)oc2ccccc21.O=S(=O)([O-])CCO | 0.826
43 | O=C(NCc1ccccc1)C(C(=O)c1ccc(F)cc1)n1ccccc1=O (stereo not drawn) | -0.0984
44 | CCOC(=O)c1cc(-c2ccccc2C)nn1CC1CC(c2ccc(OC)cc2)=NO1 (stereo not drawn) | 3.54

Row | Structure (SMILES) | hERG current change (%, negative = inhibition) at 10uM [%]
45 | CC[C@@]12C(=O)N(c3cccc(F)c3)C(=O)N1[C@H](c1cccc(C)c1)[C@@H]1C(=O)N(Cc3ccccc3)C(=O)[C@@H]12 | 0.427
46 | O=S(=O)(Nc1cccc2ccccc12)c1cccc2nonc12 | 3.98
47 | CN(C)C=O.NS(=O)(=O)c1cccc(NC(=O)CSc2nc3nc(-c4cccs4)cc(C(F)(F)F)c3c(=O)[nH]2)c1 | 7.85
48 | CCOC(=O)Cn1cc(C#N)c2ccccc21 | 15.1
49 | Cn1nc(C(=O)NCc2cccc(Cl)c2)c2c1-c1ccccc1S(=O)(=O)C2 | 9.4
50 | CON(C)c1nc(Oc2ccc(=O)[nH]n2)nc(N(C)C)n1 | -9.3
51 | CCc1c(C)nc2cc(-c3cc(OC)cc(OC)c3)nn2c1N1CCCC1 | -2.11
52 | CCOc1ccc(S(=O)(=O)N2CCOCC2)cc1NC(=O)CSCc1ccc(C)cc1 | -53.2
53 | O=C(O)CC1Sc2nnc(COc3ccc(Cl)cc3)n2N=C1c1ccccc1 (stereo not drawn) | 21.2
54 | Cc1ccc(S(=O)(=O)Cn2nnnc2CN2CCN(Cc3ccc4c(c3)OCO4)CC2)cc1 | -28.7
55 | CCC(C(=O)Nc1nccs1)c1ccccc1 (stereo not drawn) | 9.98
56 | CCOc1ccc(N2C(=O)CC(NCCc3ccc(S(N)(=O)=O)cc3)C2=O)cc1 (stereo not drawn) | -22
57 | Clc1ccc(/C=N/N2CCN(Cc3ccccc3Cl)CC2)cc1 | 14.9
58 | CCN1CCN(c2ccc(S(=O)(=O)N3CCCCC3)cc2NC(=O)/C=C/c2ccc(F)cc2)CC1 | -48.1
59 | COCCCn1c(C(=O)NCCN2CCOCC2)cc2c(=O)n3cccc(C)c3nc21 | -9.21
60 | COc1cccc(NC(=O)N2CCOCC2)c1 | -14.8
61 | Cl.OCCN(CCO)CC(O)CN1c2ccccc2Sc2ccccc21 (stereo not drawn) | -12.9
62 | CCN1CCN(CC(=O)Nc2cc(F)ccc2C)CC1 | -46.2
63 | Cn1c(=O)cc(OCCCC(=O)Nc2cccnc2)c2ccccc21 | 0.169
64 | CC1CN(c2nnnn2-c2ccccc2)CC(C)O1 (stereo not drawn) | -23.1
65 | Cc1oc(-c2ccc(Cl)cc2)nc1CN1CCCN(C(=O)c2ccco2)CC1 | -72.4
66 | Oc1ccccc1C1=Nc2ncnn2C(c2ccc(F)cc2)C1 (stereo not drawn) | -80.8

Row | Structure (SMILES) | hERG current change (%, negative = inhibition) at 10uM [%]
67 | CCCCNC(=O)[C@H](CSCc1ccccc1)N1Cc2ccccc2C1=O | -68.5
68 | CC1CC(C)CN(C(=O)Cn2cc(C=O)c3ccccc32)C1 (stereo not drawn) | -4.11
69 | O=S(=O)(c1cccc(F)c1)N1CCCN(c2ccc(C(F)(F)F)cn2)CC1 | -27.3
70 | O=C(O)c1ccccc1C(=O)Nc1ccc(Br)c(C(F)(F)F)c1 | -70.6
71 | Cc1cc(N2CCCC2)nc(-c2ccccc2O)n1 | -1.15
72 | c1nc(N2CCCCC2)c2[nH]cnc2n1 | 9.4
73 | Cc1ccc(N(C(=O)C2CCC(=O)N2)C2(C(=O)NC3CCCC3)CCCCC2)cc1 (stereo not drawn) | 0.218
74 | Brc1ccc2nc(-c3cccs3)c(NCC3CCCO3)n2c1 (stereo not drawn) | -52.6
75 | CCOc1ccc(S(=O)(=O)Nc2cccc(OC)c2)cc1 | -25
76 | CC(=O)c1ccc([N+](=O)[O-])cc1 | 15.7
77 | Cc1c(CN2CCC(n3nccc3NC(=O)c3cccc(F)c3)CC2)cnn1C | 9
78 | CN(C)c1ccc(P(=O)(OC2CCCCC2)C(O)c2ccncc2)cc1 (stereo not drawn) | 11.2
79 | O=C(NCC1(N2CCOCC2)CCCCC1)c1ccc(Cl)c(S(=O)(=O)NCc2ccco2)c1 | -52.1
80 | CN(C)CCNS(=O)(=O)c1ccc(N2CCN(c3ccc(F)cc3)CC2)c([N+](=O)[O-])c1 | -62.4
81 | COc1ccccc1C1C(C(=O)c2sc(C)nc2C)=C(O)C(=O)N1CCN1CCOCC1 (stereo not drawn) | 4.26
82 | CC(O)c1nc2ccccc2n1CCCOc1ccccc1 (stereo not drawn) | -7.48
83 | COc1cc(C(=O)Nc2ncccc2C)ccc1OCC(=O)N1CCOCC1 | -4.78
84 | C[C@@H](C(=O)NC1CCN(Cc2ccccc2)CC1)N1C(=O)N2CCc3c([nH]c4ccccc34)[C@@]2(C)C1=O | -77.8
85 | Oc1ccccc1C1=NN(c2ccccc2)C(c2ccc(F)cc2)C1 (stereo not drawn) | 9.68
86 | CCC(CC)C(=O)NCCc1ccc(OC)cc1 | 17.8
87 | COc1ccc(Cl)cc1NC(=O)CN1CCCC1.Cl | 5.1
